In publication PMC5540273 (PLoS ONE, 2017):

Tested on: CDKL3
Details: concentration: 1 μM, replicates: in singlicate; n = 1
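Further: KINOMEscan kinase panel screen.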

Compound | %Inh [%]
CN1CCN(CCCNc2nccc(-c3c(-c4ccc(F)cc4)nn4cc(C(F)(F)F)ccc34)n2)CC1 [GW621581] | 0
C[C@@H]1CC[C@@H](C(=O)Nc2ccccc2)CN1c1cc(-c2ccc3c(N)n[nH]c3c2)nc(N)n1 [GSK2286062] | 0
Cl.Cl.NCC(NCc1ccc(-c2ccnc3[nH]ccc23)s1)c1ccccc1 (stereo not shown) [GSK1321565] | 0
Nc1n[nH]c2cnc(-c3ccccc3)cc12 [SB-642124] | 0
COc1cccc(NC(=O)NC2CCN(c3ccnc(Nc4cc(OC)c(OC)c(OC)c4)n3)C2)c1 (stereo not shown) [GSK1379763] | 0
COc1cccc(C(=O)Nc2cccc(Oc3ccc4nc(NC(=O)C5CC5)cn4n3)c2)c1 | 7
c1ccc(-c2n[nH]cc2Nc2ccnc3ccccc23)nc1 [GW694077] | 0
O=C(Nc1cccc(-c2nn3ccccc3c2-c2ccnc(Nc3cccc(C(F)(F)F)c3)n2)c1)c1c(F)cccc1F [GSK292658] | 0
CSc1cccc2c(-c3ccncn3)c(-c3ccc(F)cc3)nn12 [GW514786] | 0
COc1ccc(CNC(=O)NC2CCN(c3ccnc(Nc4ccc(F)cc4)n3)CC2)cc1 [GSK1379788] | 0
COCCOCCOc1cc2ncc3c4ccc(C#N)cc4[nH]c3c2cc1OC | 0
FC(F)(F)c1ccc(/C=C/c2cncnc2Nc2ccc3[nH]c(Cc4ccccc4)nc3c2)cc1 [GW709199] | 0
COc1cc(Nc2nccc(N3CCC(NC(=O)Nc4cccc(C(C)=O)c4)C3)n2)cc(OC)c1OC (stereo not shown) [GSK1379753] | 0
